Source: PubChem BioAssay
The list is not random: actives were taken first. Their share in the collection is about 21%.
Pf growth 96h = Primary qHTS for delayed death inhibitors of the malarial parasite plastid, 96 hour incubation; P. falciparum luciferase reporter growth, 96 h; Potency, µM (series often up to 28.7 µM), without a hit: at the highest dose activity change, negative = inhibition, hits mostly inhibitors; 320,000 compounds, 6.9% hits; also: potency is read from the fitted curve at half-maximal effect; % is scaled to controls: 0 for no effect and ±100 for the full control effect
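Two-generation exposure (96 h) targets delayed-death phenotype. Reporter parasites carrying integrated firefly luciferase, in red cells at 2% hematocrit and 0.05% parasitemia final, kept at 37 C, 5% CO2; luminescence loss indicates inhibition.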
CHX counter = Cycloheximide Counterscreen for Small Molecule Inhibitors of Shiga Toxin; cell reporter, cycloheximide protein synthesis inhibition counterscreen; max response, %; 300,000 compounds, 12% hits; AID 2314, 2010; in the data active = max response mostly above about 13%, no sharp cut-off; inactive = mostly below about 14%; also: read at 38.3 µM for the half of the compounds with a filed dose; 0% is about no effect
NS1 function inh = qHTS Assay for Inhibitors of Influenza NS1 Protein Function. Potency, µM (series often up to 46.1 µM), inactives show at the highest dose activity, positive = more growth. 270,000 compounds, 0.4% hits. AID 2326, 2010; calls by dose curve; also: potency is read from the fitted curve at half-maximal effect; actives are rising curves; nearly all actives have a fitted effect of over 50% in size
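Recovery from NS1-induced slow growth read by OD600 in budding yeast switched to galactose assay medium (pH 6.0, -URA) at 1:100 dilution. Compound 23 nl per well; the matching strain lacking NS1 serves as control.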
SARS PLP yeast = qHTS of Yeast-based Assay for SARS-CoV PLP. S. cerevisiae expressing SARS-CoV PLpro, growth rescue. Potency, µM (series often up to 32.9 µM), for the others: top-dose activity, positive = growth rescue, usual class: activators. 330,000 compounds, 0.19% hits. AID 485353, 2010; calls by dose curve; also: potency is read from the fitted curve at half-maximal effect; 0% is about no effect; nearly all actives have a fitted effect of over 55% in size
Pf growth 48h = Primary qHTS for delayed death inhibitors of the malarial parasite plastid, 48 hour incubation | P. falciparum luciferase growth in erythrocytes, 48 h | Potency, µM (top dose mostly 28.7 µM), for the others: top-dose activity change, negative = inhibition, hits mostly inhibitors | 310,000 compounds, 5.9% hits; also: potency is read from the fitted curve at half-maximal effect; % is scaled to controls: 0 for no effect and ±100 for the full control effect
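Firefly luciferase activity from engineered P. falciparum reports growth; inhibitors lower the luminescent signal. Cultures contained 2% hematocrit erythrocytes at 0.1% final parasitemia.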
Shiga inhibitor = A qHTS for Small Molecule Inhibitors of Shiga Toxin | AID 2315, 2010 | inhibition, % at 38.7 µM | 290,000 compounds, 9.2% hits | Vero cells, Shiga toxin protein synthesis inhibition reporter; in the data active = inhibition mostly above about 28%, no sharp cut-off; inactive = mostly below about 43%; also: 0% is about no effect
Numbers without * were called inactive; ? = inconclusive; . = no result given; [ ] = dose if it differs, or a comment. Unless noted, calls follow the shape of the dose curve; as a rule, active = well fitted inhibition curve with a large enough effect; inconclusive = small, poorly fitted or top-dose-only effect, or another doubt; inactive = no such curve, though single readings can be large or run the other way.

SMILES | Pf growth 96h | CHX counter | NS1 function inh | SARS PLP yeast | Pf growth 48h | Shiga inhibitor
Cc1ccc(/C([O-])=C(/C(=S)NCCN2CCOCC2)[n+]2ccccc2)cc1[N+](=O)[O-] | -49% | -5 | 9% | -2% | -17% | -3
Cc1ccccc1NC(=O)c1cccc(N2C(=O)C3C4CC(C(Br)C4Br)C3C2=O)c1 (stereo unspecified) | 9.3µM* | -1 | 18% | 2% | -25% | -10
Cc1cccn2cc(COc3ccc(-c4ccccc4)cc3)nc12 | 104% | 71* | . | -28% | 249% | 68*
Cc1ccc(NC(=O)CSc2nnc(NC(=O)CN3CCOCC3)s2)cc1 | -17% | -4 | 15% | 6% | -5% | -6
COc1ccc(CNC(=O)C2CC(c3ccccc3C(F)(F)F)=NO2)cc1 (stereo unspecified) | 72% | 1 | -4% | -3% | 46% | -4
CN1C(=S)SC(/[N+]([O-])=C\c2ccccc2)C1(C)C (stereo unspecified) | 23% | 4 | 8% | -2% | -16% | -9
CCOc1ccccc1CNC(=O)Cn1c(=O)oc2ccccc21 | -31% | -2 | -5% | -3% | . | 22
CCOc1ccc(C(=O)CSc2nnc(C3CC3)n2C)cc1 | -36% | 14* | -3% | -21% | 1% | 37*
O=C(NCc1ccco1)c1cnn2c(C(F)(F)F)cc(-c3cccs3)nc12 | 9.3µM* | 2 | -3% | -5% | ? | -6
COc1cc(/C=C(\C#N)C(=O)Nc2ccccc2)ccc1OCCN1CCOCC1 | ? | 27* | -16% | 1% | 33% | 45*
O=C(CCl)Nc1ccc(S(=O)(=O)Nc2nccs2)cc1 | 1.5µM* | -4 | 4% | 0% | 2.3µM* | -4
Cn1c(Cc2ccccc2)nnc1SCc1cc(=O)n2ccsc2n1 | 1% | 7 | . | 1% | -11% | 19
CC12COC3(C(=O)NCCc4ccccc4)CC1CCC32C (stereo unspecified) | 0.0029µM* | 50* | -5% | 5% | 17% | 56*
CCCCN(C)C(=O)Cn1c(=O)oc2cc(S(=O)(=O)N3CC(C)CC(C)C3)ccc21 (stereo unspecified) | 13µM* | 1 | 4% | 0% | ? | -11
CCOC(=O)c1cnc2nc(C)[nH]n2c1=O | 48% | -3 | 6% | 1% | 6% | -5
Cc1ccc(Nc2nnc(SCC(=O)NC3CCS(=O)(=O)C3)s2)c(C)c1 (stereo unspecified) | 2.6µM* | 12 | . | -1% | ? | 2
CCOC(=O)c1ccc(NC(=O)CSc2nnnn2C2CCCCC2)cc1 | 294% | 1 | 0%[9.22 µM] | 29% | 7% | 2
COc1ccc2cc1Oc1ccc(cc1)C[C@H]1c3cc(c(OC)cc3CCN1C)Oc1c(OC)c(OC)cc3c1[C@H](C2)N(C)CC3 | 2.1µM* | -3 | 1% | 1% | 2.1µM* | -4
COc1ccccc1OCCn1c(=O)oc2ccc(C)cc21 | -7% | -5 | -4% | -1% | ? | 18
NC(N)=N/N=C/c1ccccc1OC(F)F | -7% | -2 | . | -5% | ? | -18
Cc1ccc2c(CN3CCN(S(=O)(=O)c4ccc5c(c4)OCCO5)CC3)cc(=O)oc2c1C | ? | -2 | 3% | 1% | 9.3µM* | -5
Oc1c(Br)cc(Br)c2cccnc12 | 9.5µM* | . | . | . | ? | .
COc1ccccc1NC(=O)Nc1ccc2c(c1)nc(C)n2C | 0% | 28* | 2% | -1% | -46% | 31
O=C(/C=C/c1c(F)cccc1Cl)c1ccc(O)cc1 | ? | 24* | -81% | -1% | 4% | 58*
COc1ccc(OC)c(-n2c(SC)nnc2-c2c[nH]c3ccccc23)c1 | 4.1µM* | -5 | 3% | 3% | . | -6
SMILES | Pf growth 96h | CHX counter | NS1 function inh | SARS PLP yeast | Pf growth 48h | Shiga inhibitor
CC12COC3(C(=O)Nc4ccc5ccccc5c4)CC1CCC32C (stereo unspecified) | 148% | 35* | . | -29% | 121% | 122*
O=C1/C(=C/c2ccccc2)Oc2cc(OC(=O)N3CCOCC3)ccc21 | ? | 19* | 1% | -12% | 5% | 11
Cc1ccc(NC(=O)CSCC(=O)NCc2ccco2)cc1 | 1% | . | . | -2% | -7% | .
CC(=O)NC(Cc1cccc(C)c1)C(=O)NC1CCN(S(=O)(=O)c2ccccc2)CC1 (stereo unspecified) | -14% | -2 | -1% | 2% | 1% | -3
CCOc1cc(/C=N\Nc2ncc(F)c(N3CCOCC3)n2)ccc1Oc1nc(Cl)ncc1F | 1.9µM* | 42* | 6% | 2% | 1.7µM* | 100*
CS(=O)(=O)c1ccc([C@H](O)[C@H](CO)NC(=O)C(Cl)Cl)cc1 | ? | . | . | . | -18%[12.8 µM] | .
Fc1cccc(F)c1CSc1nc2ccccc2[nH]1 | . | 37* | -8% | -5% | 197% | 111*
CCN(c1ccccc1)S(=O)(=O)c1cccc(C(=O)NCC2(N(C)C)CCCCC2)c1 | ? | . | . | -2% | ? | .
CCOCCn1c(N2CCN(c3ccccc3)CC2)nc2c1c(=O)[nH]c(=O)n2C | ? | 21* | -4% | 1% | 105% | 57
S=C1NCCOCCOCCNC(=S)N2CCOCCOCCN1CCOCCOCC2 | -3% | -6 | . | -1% | 3% | -1
CC1CCC(C(C)C)C(P(=O)(c2ccccc2)c2ccccc2)C1 (stereo unspecified) | . | 1 | . | . | . | 37
Cc1c(/C=N/NC(=O)c2cc(=O)[nH]c(=O)[nH]2)c2ccccn2c1C(=O)c1ccccc1 | . | -2 | 4% | 1% | 3.3µM* | -24
C[C@@H]1O[C@@H](OC2O[C@@H](COc3cc(O)c4c(=O)cc(-c5ccc(O)cc5)oc4c3)[C@@H](O)[C@@H](O)[C@@H]2O)[C@H](O)[C@H](O)[C@H]1O (stereo partly specified) | . | 5 | . | . | . | -3
Oc1ccc(Nc2nc(-c3ccccc3)nc3ccccc23)cc1 | -66% | -2 | 1% | -8% | -5% | -6
O=C(O)C1CCCCC1C(=O)NCc1ccc(Cl)c(Cl)c1 (stereo unspecified) | ? | 10 | 5% | -1% | 37% | 5
CCCCc1c(O)nc2ccccn2c1=O | 12µM* | -2 | 8% | -7% | ? | -5
CC(C)c1ccc(NC(=O)c2cc(S(=O)(=O)NCC3COc4ccccc4O3)ccc2F)cc1 (stereo unspecified) | 2.9µM* | -2 | -1% | -37% | ? | -13
C/C=C1/C2C=C(C)CC1(N)c1ccc(=O)[nH]c1C2 (stereo unspecified) | . | 4 | . | . | . | -3
CC(=O)O[C@H]1CC(=O)OC(C)(C)C2CC(=O)[C@]3(C)C(CC[C@@](C)([C@@H](O[C@@H]4O[C@H](CO)[C@@H](O)[C@H](O)[C@H]4O)c4ccoc4)[C@@]34O[C@@H]4C(=O)O)[C@]21C (stereo partly specified) | 16% | . | . | -2% | 2% | .
COc1cccc(CN(C(=O)c2ccccc2Cl)C2CCS(=O)(=O)C2)c1 (stereo unspecified) | 26% | -4 | 3% | -1% | -4% | 13
